Active and inactive are the calls of the source. Rule for the calls: active = hit-call score of the fitted dose curve at least 0.9, where 1 is the maximum; inactive = score below 0.9.
molecular target: Cytochrome P450 2C19 (Homo sapiens) (UniProt P33261); assay: ERF_FR_ADME_hCYP2C19_CEC: Eurofins (ERF) CYP450-related Enzyme Activity (ADME) Assay for CYP2C19 Inhibition Assay, CEC Subtrate
Method: ERF_FR_ADME_hCYP2C19_CEC is a biochemical, single-readout assay that uses extracted gene-proteins in a cell-free assay. Measurements were taken 0.83 hour after chemical dosing in a 96-well plate. See CYP2C19 inhibition (recombinant, CEC substrate).ERF_FR_ADME_hCYP2C19_CEC is an assay component calculated from the ERF_FR_ADME_hCYP2C19_CEC assay. It is designed to measure enzyme activity using a type of enzyme reporter as detected by fluorescence intensity of HFC with fluorimetry technology.Data from the assay component ERF_FR_ADME_hCYP2C19_CEC was analyzed at the assay endpoint, ERF_FR_ADME_hCYP2C19_CEC, in the positive analysis fitting direction relative to acetonitrile as the negative control and baseline of activity. Using a type of enzyme reporter, loss-of-signal activity can be used to understand changes in enzymatic activity as they relate to gene CYP2C19. To generalize the intended target to other relatable targets, this assay endpoint is annotated to the cyp intended target family, where the subfamily is steroidogenesis-related.
Assay is performed with 1 compound concentration(s) and each concentration tested using 2 replicate

Sequence of Cytochrome P450 2C19 (Homo sapiens) (P33261 whole entry, looked up): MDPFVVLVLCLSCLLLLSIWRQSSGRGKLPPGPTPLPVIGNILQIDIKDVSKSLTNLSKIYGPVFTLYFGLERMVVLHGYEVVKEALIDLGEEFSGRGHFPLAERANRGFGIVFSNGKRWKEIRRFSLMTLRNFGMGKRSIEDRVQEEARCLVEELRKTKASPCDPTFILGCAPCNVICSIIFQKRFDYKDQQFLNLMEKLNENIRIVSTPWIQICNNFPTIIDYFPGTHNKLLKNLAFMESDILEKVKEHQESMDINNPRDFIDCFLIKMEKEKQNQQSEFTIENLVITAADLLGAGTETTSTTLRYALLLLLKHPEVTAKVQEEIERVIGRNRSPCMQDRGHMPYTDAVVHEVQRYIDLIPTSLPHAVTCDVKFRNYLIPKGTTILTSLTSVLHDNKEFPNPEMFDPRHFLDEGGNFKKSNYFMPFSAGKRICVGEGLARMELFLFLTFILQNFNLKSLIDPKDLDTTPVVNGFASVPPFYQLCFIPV

| Structure (SMILES) | AC50 |
| --- | --- |
| O=C(/C=C/c1ccc(O)cc1)CC(=O)/C=C/c1ccc(O)cc1 | 1470 nM (active) |
